# The list is not random: actives were taken first. Their share in the collection is about 32%.
# CYP2C19 inh: blockers of cytochrome P450 2C19 activity – biochemical, luminescence, ADME assay, primary screen | AID 778, 2007 | actives 21% (n = 96,000) | CYP2C19 Supersomes, luciferin-H EGE luminescence, 30 min | inhibition, % at 5 µM;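 active = CYP2C19 inhibition above a set limit at 5 µM in the primary screen, cut at about 50% in these data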
# PostGolgi ctrl: growth inhibition of yeast control strain, primary screen, counter-screen for post-Golgi transport modulator project | AID 738, 2007 | inhibition, % at 10 µM | actives 5% (n = 98,000) | efflux-deficient yeast background strain, growth absorbance A615, 16 h
# CYP2C9 inhib: blockers of cytochrome P450 2C9 activity – biochemical, luminescence, ADME assay, primary screen; P11712; CYP2C9 Supersomes, luciferin-H conversion; inhibition, % at 5 µM; actives 20% (n = 96,000);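 active = blocking of liver enzyme CYP2C9 beyond about 50% at 5 µM, limit read from the data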
# Target sequence (P11712 whole entry, looked up): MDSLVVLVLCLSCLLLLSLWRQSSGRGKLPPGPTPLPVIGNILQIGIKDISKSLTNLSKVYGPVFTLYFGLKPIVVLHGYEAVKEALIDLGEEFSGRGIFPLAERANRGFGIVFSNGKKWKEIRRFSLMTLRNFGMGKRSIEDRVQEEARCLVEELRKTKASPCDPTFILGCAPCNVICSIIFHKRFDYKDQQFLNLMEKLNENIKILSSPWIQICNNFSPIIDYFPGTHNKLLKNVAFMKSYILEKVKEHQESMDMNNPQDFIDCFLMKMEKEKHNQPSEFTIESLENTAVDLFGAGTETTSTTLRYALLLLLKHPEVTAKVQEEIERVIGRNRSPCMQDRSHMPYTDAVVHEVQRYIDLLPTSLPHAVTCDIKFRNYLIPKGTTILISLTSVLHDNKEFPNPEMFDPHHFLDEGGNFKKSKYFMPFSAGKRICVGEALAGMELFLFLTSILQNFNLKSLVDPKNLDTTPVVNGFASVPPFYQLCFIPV
# PostGolgi yeast: phenotypic screen on post-Golgi transport, primary screen; actives 0.9% (n = 98,000); inhibition, % at 10 µM; post-Golgi transport phenotypic cell assay;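 also: yeast cells grown in 1536-well plates; yeast grown about 18 h at 30C before absorbance read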
# CYP2C9 activ: human CYP2C9 activators, primary screen, biochemical, luminescence; Cytochrome P450 2C9 (Homo sapiens), P11712; recombinant CYP2C9, luciferin-H conversion; stronger effect = higher value; factor 1 = untreated enzyme, 0 = blocked; activation factor at 5 µM; actives 1.4% (n = 96,000);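 active = activation factor of 2 or more for CYP2C9 at a 5 µM dose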
# CYP2C19 act: human CYP2C19 activators, primary screen, biochemical, luminescence. Cytochrome P450 2C19 (Homo sapiens), P33261. 96,000 tested, under 10 active. recombinant CYP2C19, luciferin-H EGE luminescence; stronger effect = higher value; 0 = fully inhibited enzyme, 1 = untreated enzyme. activation factor at 5 µM;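 active = activation factor of at least 2 at 5 µM in the primary screen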
# A number is an active result; i = inactive; nt = not tested or not shown. Rule as the data show it, unless noted: active = inhibition above about 30%; inactive = the rest.
SMILES,CYP2C19 inh,PostGolgi ctrl,CYP2C9 inhib,PostGolgi yeast,CYP2C9 activ,CYP2C19 act
CCOC(=O)N1CCC(NC(=O)CSCc2nc(-c3sccc3C)oc2C)CC1,i,i,i,i,i,i
c1ccc(COn2nnc3ccccc32)c(COn2nnc3ccccc32)c1,99,i,93,i,i,i
COC(=O)c1ccc(NC(=O)Cn2nc(SC)n(N)c2=S)cc1,i,i,i,i,i,i
Cc1ccc(C(=O)Nc2cccc(C(=O)O)c2)cc1S(=O)(=O)N1CCOCC1,i,i,i,i,i,i
O=C(c1ccc(C#CC2(O)CCCCC2)cc1)N1CCN(C(c2ccccc2)c2ccccc2)CC1,i,i,68,i,i,i
CC1(c2ccccc2)NC(=O)N(CC(=O)Nc2ccc3c(c2)OCO3)C1=O (stereo not given),i,i,87.1,i,i,i
CCOc1cc([C@H]2[C@@H]3CCCC[C@]3(O)CCN2CC(=O)NCc2ccco2)ccc1O,56.1,i,54.1,i,i,i
c1coc(-c2nnc3sc(-c4cccs4)nn23)c1,64,i,i,i,i,i
Cc1nnc(SC(C)C(=O)Nc2ccc(Cl)cn2)n1Cc1ccccc1 (stereo not given),i,i,i,i,i,i
CCN(c1cccc(C(F)(F)F)c1)S(=O)(=O)c1ccc2c(c1)CCN2C(=O)C1CC1,i,i,i,i,i,i
Cc1cc(C)nc(-n2nc(C)cc2NC(=O)c2cccc(S(=O)(=O)N3CCCCC3)c2)n1,i,i,i,i,i,i
O=C(Nc1cccc(F)c1)C1CCN(c2nnnn2-c2ccccc2)CC1,i,i,50.6,i,i,i
O=C(Oc1ccc2c(c1)OCO2)c1ccncc1,82,i,65,i,i,i
O=C(OCC(=O)N1CCN(C(=O)c2ccco2)CC1)c1cc(-c2ccc(F)cc2)nc2ccccc12,i,73,i,47,i,i
CC(=O)/C=C1\SC(CC(=O)O)C(=O)N1c1ccccc1 (stereo not given),i,i,i,i,i,i
COc1ccc(Cn2c(=O)sc3ccccc32)cc1,50,i,68,i,i,i
CNc1nc(Cl)nc(NC(C)(C)C)n1,i,i,i,i,2.7,i
Cn1c(=O)c2c(nc(NCc3ccccc3)n2CCCc2ccccc2)n(C)c1=O,i,i,i,i,i,i
Cc1ccc(NC(=O)COS(=O)c2ccc(C)cc2)cc1 (stereo not given),i,i,i,i,i,i
Cc1nn(C(C)(C)C)c(OC(=O)c2ccc(Br)o2)c1Sc1ccccc1,73.8,i,i,i,i,i
CO/N=C/NC(=O)N1OC[C@@H]2COc3ccc4ccccc4c3[C@@H]21,57,i,i,i,i,i
Cc1cc(=O)oc(C)c1C(=O)OCC(=O)c1ccc2ccccc2c1,63.2,i,i,i,i,i
Cc1nn(CC(=O)Nc2ccccn2)c(C)c1[N+](=O)[O-],i,i,i,i,i,i
NC1=NS(=O)(=O)NC1c1cccc(Cl)c1 (stereo not given),i,i,i,i,i,i
COc1ccc2nc(NC(=O)C3CCN(S(=O)(=O)c4cccc5nsnc45)CC3)sc2c1,i,i,i,i,i,i
SMILES,CYP2C19 inh,PostGolgi ctrl,CYP2C9 inhib,PostGolgi yeast,CYP2C9 activ,CYP2C19 act
COc1cc(C(=O)OCC(=O)NCc2ccco2)cc(OC)c1OC,i,i,i,i,i,i
C=CCNS(=O)(=O)c1nc(C)c(Cl)c(C)c1C#N,i,i,i,i,i,i
CCn1c(SCC(=O)c2ccc3c(c2)OCCO3)nnc1C(C)C,94,i,i,i,i,i
O=C(O)c1ccc2cccc(Cl)c2c1O,i,i,i,i,i,i
COCc1nc2ccccc2n1Cc1ccccc1,79.3,i,i,i,i,i
Cc1ccc(F)cc1NC(=O)C1CCCN(c2ncccn2)C1 (stereo not given),94.4,i,94.2,i,i,i
Cc1ccc2c(c1)c1c(n2CC(O)Cn2c(C)nc3ccccc32)C(=O)CCC1 (stereo not given),i,i,86,i,i,i
COc1ccc(C(C(=O)NC(C)(C)C)N(C(=O)CNC(=O)c2cccs2)c2ccc(C)cc2)cc1OC (stereo not given),i,i,i,i,i,i
O=C(C1CCN(S(=O)(=O)c2ccccc2)CC1)N1CCOCC1,i,i,i,i,i,i
CCN(CC)S(=O)(=O)c1cccc(-c2nnc(SCCOc3ccccc3)o2)c1,93.8,i,i,i,i,i
COc1cc(/C=C/C(=O)c2ccc(Cl)s2)cc(OC)c1O,50,45,i,i,i,i
Cn1ncc2cc(NC(=S)NC(=O)c3ccccc3)ccc21,i,i,i,i,i,i
CCOC(=O)c1[nH]c(Cc2[nH]c(C(=O)OCC)c(C)c2CCC(=O)OC)c(CCC(=O)OC)c1C,58,i,72,i,i,i
Cc1ccc(=O)n(C(C(=O)NCc2ccco2)C(=O)c2ccc(F)cc2)c1 (stereo not given),i,i,i,i,i,i
COc1ccc(/C=N/Nc2ccc([N+](=O)[O-])cc2)cc1Cn1cc([N+](=O)[O-])cn1,i,i,i,i,i,i
CCCOc1ccc(OCCSc2nnc(N)s2)cc1,i,i,i,i,i,i
O=C(NCC1CCCO1)C1CCCCN1S(=O)(=O)c1ccc(F)cc1 (stereo not given),i,i,i,i,i,i
O=C(NC(=S)Nc1ccc(C(=O)N2CCOCC2)cc1)c1ccc([N+](=O)[O-])cc1,i,i,i,i,i,i
COc1cc2c(cc1OC)CN(C(=O)CSc1nnc(C)s1)CC2,i,i,i,i,i,i
O=C(CCNc1ccc(F)c(Cl)c1)c1ccco1,i,i,i,i,i,i
COc1ccc(CCNC(=O)c2c[nH]c3ccccc3c2=O)cc1OC,50,i,i,i,i,i
Cc1cc(C(=O)OCC(=O)N2CC(C)CC(C)C2)c(C)o1 (stereo not given),55,i,i,i,i,i
O=C(CN1CCN(Cc2ccccc2F)C1=O)NCCc1ccc(Cl)cc1,66.5,i,88.1,i,i,i
CCCc1cc(C(=O)N/N=C/c2ccc(C)o2)c2ccccc2n1,i,i,64,i,i,i
COc1ccc(N2CCN(C(=O)c3cn(C)c(=O)c4c3c3ccccc3n4C)CC2)cc1,i,i,i,i,i,i
O=C(Nc1ccc2c(c1)OCCO2)C1CCN(S(=O)(=O)c2ccc(Br)s2)CC1,i,i,i,i,i,i
COc1ccc(N2CCN(C(=O)c3cn(C4CCCC4)c(=O)c4c3c3ccccc3n4C)CC2)cc1,77,i,90,i,i,i
O=C(Nc1nccs1)C1CCCN1S(=O)(=O)c1ccc(Cl)cc1 (stereo not given),i,i,69,i,i,i
CS(=O)(=O)NCCCNc1ccc(Cl)cc1[N+](=O)[O-],66,i,i,i,i,i

# Assay outcomes (PubChem BioAssay)
